Test results taken from the supplement of paper PMC10127200.
Structures can show the parent of a compound that is named as a salt.

The molecules below were run on A549 (assay: Euclidean distance of Cell Painting phenotypic profile (signed KS, 77 features) to DMSO centroid (dimensionless distance); 5 or 10 uM (library dependent); higher = stronger phenotypic change vs DMSO (phenoactivity)). Settings: 48 h.
Outline: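 Phenoactivity is computed as Euclidean distance to the median vehicle profile. The profiles, drawn from 77 Harmony features scored as signed Kolmogorov-Smirnov statistics versus same-plate vehicle wells, were corrected for plate position, correlation-weighted and replicate-averaged at the top dose. Stained cells were imaged confocally at 20X (9 fields/well) after 48 h with library compounds at 10 or 5 uM, 0.1% DMSO final, in five cancer lines and a healthy fibroblast line.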

SMILES | Euclidean distance
O=C(O)COc1nn(Cc2ccccc2)c2ccccc12 [Bendazac] | 0.905
COc1ccc(Cl)cc1NC(=O)Nc1cc(C)nc2ccccc12 | 1.85
C#C[C@]1(OC(C)=O)CC[C@H]2[C@@H]3CCC4=C[C@@H](OC(C)=O)CC[C@@H]4[C@H]3CC[C@@]21C [Ethynodiol diacetate] | 1.31
CN[C@H]1C(=O)N[C@@H]2Cc3ccc(cc3)Oc3cc4cc(c3O[C@@H]3O[C@H](C(=O)O)[C@@H](O)[C@H](O)[C@H]3NC(=O)CCCCCCCCC(C)C)Oc3ccc(cc3Cl)[C@@H](O)[C@@H]3NC(=O)[C@H](NC(=O)[C@@H]4NC(=O)[C@@H](NC2=O)c2cc(cc(O)c2Cl)Oc2cc1ccc2O)c1ccc(O)c(c1)-c1c(O[C@H]2O[C@H](CO)[C@@H](O)[C@H](O)[C@@H]2O)cc(O)cc1[C@@H](C(=O)NCCCN(C)C)NC3=O [Dalbavancin] | 0.819
Cc1nccn1CC1CCc2c(c3ccccc3n2C)C1=O (centres undefined) [Ondansetron Hydrochloride Dihydrate] | 0.687
CCC(=O)O[C@]1(C(=O)CCl)[C@@H](C)C[C@H]2[C@@H]3CCC4=CC(=O)C=C[C@]4(C)[C@@]3(F)[C@@H](O)C[C@@]21C [Clobetasol propionate] | 2.17
CNC[C@H](O)c1ccc(O)c(O)c1 [Epinephrine HCl] | 0.611
CCOC(=O)C1=C(COCCN)NC(C)=C(C(=O)OC)C1c1ccccc1Cl (centres undefined) [Amlodipine] | 0.917
Cc1c(O)cccc1C(=O)N[C@@H](CSc1ccccc1)[C@H](O)CN1C[C@H]2CCCC[C@H]2C[C@H]1C(=O)NC(C)(C)C [Nelfinavir Mesylate] | 2.45
